Compound activity: PubChem, National Center for Advancing Translational Sciences (NCATS)
In the library only some 9% were active in any assay of this set; here they are far more common.
HPGD block – qHTS Assay for Inhibitors of HPGD (15-Hydroxyprostaglandin Dehydrogenase) | purified HPGD, NADH fluorescence kinetic, PGE2 substrate | 15-hydroxyprostaglandin dehydrogenase [NAD(+)] (Homo sapiens), P15428 | 4.3% of 150,000 active | Potency, µM, for the others: top-dose activity change, negative = inhibition, most hits filed as inhibitors; active = well fitted inhibition curve with a large enough effect, not every such curve was filed as active; inconclusive = small, poorly fitted or top-dose-only effect, or another doubt; inactive = no such curve, though single readings can be large or run the other way; note: potency is the fitted concentration of half-maximal effect; % is set by controls: 0 for no effect and ±100 for the full control effect
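NADH formation kinetics: reaction with 30 uM PGE2 and 1 mM NAD+ (final), 20 nM enzyme, Tris-HCl pH 8 with Tween 20, after 15 min compound preincubation at room temperature. Fluorescence change, last versus first of five reads.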
Luc counter – Counterscreen for Luciferase (Kinase-Glo TM) Inhibition; Luciferin 4-monooxygenase (Photuris pensylvanica), Q27757; Kinase-Glo luciferase, ATP luminescence, 8 min; Potency, µM (highest dose often 38.3 µM), for the others: at the top dose activity change, negative = inhibition, actives largely listed as inhibitors; 0.28% of 200,000 active; note: potency is the fitted concentration of half-maximal effect; % is set by controls: 0 for no effect and ±100 for the full control effect; nearly all actives have a fitted effect of over 60% in size
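Recombinant Kinase-Glo luciferase, 10 uM ATP (linear range), luciferin; imidazole pH 7.2 / KCl / MgCl2 / Tween / BSA buffer; 8 min RT; luminescence.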
LMNA splice mod – qHTS Assay for Modulators of Lamin A Splicing; HeLa LMNA splicing GFP/RFP minigene ratio, 48 h; Potency, µM (doses to about 46.1 µM), without a hit: top-dose ratio change, negative = inhibition, most hits filed as inhibitors; 0.01% of 200,000 active; AID 1487, 2009; active = well fitted inhibition curve with a large enough effect in the signal ratio, with a control signal flat, not every such curve was filed as active; inconclusive = small, poorly fitted or top-dose-only effect, or effect the other way, or a change in a side signal; the % refers to the signal ratio; note: potency is the fitted concentration of half-maximal effect; % is set by controls: 0 for no effect and ±100 for the full control effect
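S3 HeLa cells stably expressing lamin A-EGFP splicing minigene plus DsRed2, 600 cells/well, 48 h compound exposure at 37C. Laser-scanning cytometry; analysed as GFP (500-530 nm)/RFP (575-640 nm) total intensity ratio; 0.5% DMSO vehicle.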
ALDH1A1 inh-1 – qHTS Assay for Inhibitors of Aldehyde Dehydrogenase 1 (ALDH1A1). Aldehyde dehydrogenase 1A1 (Homo sapiens), P00352. Purified ALDH1A1, NADH fluorescence, propionaldehyde substrate. Potency, µM (top dose mostly 75.3 µM), without a hit: top-dose activity, negative = inhibition, usual class: inhibitors. 7.3% of 220,000 active. AID 1030, 2008; active = well fitted inhibition curve with a large enough effect, not every such curve was filed as active; inconclusive = small, poorly fitted or top-dose-only effect, or another doubt; inactive = no such curve, though single readings can be large or run the other way;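 note: potency is the fitted concentration of half-maximal effect; plate controls were no enzyme wells and a reference inhibitor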
Target sequence (P00352 whole entry, looked up): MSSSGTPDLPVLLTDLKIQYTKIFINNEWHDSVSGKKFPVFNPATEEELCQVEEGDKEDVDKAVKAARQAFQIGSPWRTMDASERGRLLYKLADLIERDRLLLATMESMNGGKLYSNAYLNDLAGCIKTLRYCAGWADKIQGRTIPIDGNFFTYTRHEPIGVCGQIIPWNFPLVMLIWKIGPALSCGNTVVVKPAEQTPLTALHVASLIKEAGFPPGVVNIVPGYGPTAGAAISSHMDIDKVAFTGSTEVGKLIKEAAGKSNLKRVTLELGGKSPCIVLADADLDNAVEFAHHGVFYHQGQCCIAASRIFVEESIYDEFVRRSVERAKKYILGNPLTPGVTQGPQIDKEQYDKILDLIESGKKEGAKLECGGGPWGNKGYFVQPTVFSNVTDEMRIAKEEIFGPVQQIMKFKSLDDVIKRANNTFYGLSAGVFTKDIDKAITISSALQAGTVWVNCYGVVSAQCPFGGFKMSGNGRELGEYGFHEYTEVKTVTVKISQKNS
HTT cytoprotect – qHTS Multiplex Assay to Identify Dual Action Probes in a Cell Model of Huntington: Cytoprotection (ATP); PC12 HTT-Q103 induced, cytoprotection, ATP luminescence, 40 h; Potency, µM (series often up to 56.4 µM), for the others: cytoprotection (ATP increase), hits mostly activators; 0.14% of 230,000 active; note: potency is the fitted concentration of half-maximal effect; % of control where 0% means no effect; nearly all actives have a fitted effect of over 45% in size
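Quantitative HTS on tebufenozide-induced (100 nM) PC12 cells expressing HTTQ103 exon 1–GFP; compounds tested as a concentration series; survival measured via cellular ATP.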
HttQ103 aggreg – qHTS Multiplex Assay to Identify Dual Action Probes in a Cell Model of Huntington: Aggregate Formation (GFP) | AID 1688, 2009 | Potency, µM (titrated, usually from 46.1 µM), without a hit: at the highest dose activity change, negative = inhibition, most hits filed as inhibitors | 1.1% of 220,000 active | PC12 HttQ103-GFP aggregates, Acumen cytometry, 40 h; note: potency is the fitted concentration of half-maximal effect; % is set by controls: 0 for no effect and ±100 for the full control effect; nearly all actives have a fitted effect of over 60% in size
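Compounds (qHTS titration) were added to PC12 cells expressing an ecdysone-driven HTT exon 1 Q103–GFP fusion after induction with 100 nM tebufenozide. Aggregate formation was measured as GFP objects in cell lysates.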
HPGD inh cf – Confirmation qHTS Assay for Inhibitors of HPGD (15-Hydroxyprostaglandin Dehydrogenase); shares compounds with HPGD block; recombinant HPGD, NADH fluorescence, PGE2 substrate; Potency, µM (top dose mostly 57.1 µM), for inactives: top-dose activity change, negative = inhibition, usual class: inhibitors; 90% of 90 active; AID 2429, 2010; calls by dose curve
ALDH1A1 inh-2 – Inhibitors of Aldehyde Dehydrogenase 1 (ALDH1A1): Followup Confirmation and Counterscreen; shares compounds with ALDH1A1 inh-1; purified ALDH1A1, NADH fluorescence, propionaldehyde/NAD+; Potency, µM (series often up to 57.1 µM), without a hit: at the highest dose activity change, negative = inhibition, most hits filed as inhibitors; 90% of 90 active; AID 493210, 2011; calls by dose curve
* marks the source's active call; other numbers are inactive results; ? = inconclusive; nt = no result shown; [ ] = another dose, or the depositor's remark. Unless noted, calls come from the whole dose curve; as a rule, active = well fitted curve in the direction sought with a large enough effect; inconclusive = small, poorly fitted or top-dose-only effect, or another doubt; inactive = no such curve, though single readings can be large; an effect the other way counts as inactive or inconclusive.

SMILES	HPGD block	Luc counter	LMNA splice mod	ALDH1A1 inh-1	HTT cytoprotect	HttQ103 aggreg	others
CCC(=NCCc1ccccc1)c1c(O)n(C)c(=O)n(C)c1=O	nt	nt	nt	nt	6.2%[10 µM]	11.5%[9.22 µM]
O=P1(NCc2ccco2)COc2ccccc2OC1	1µM*	-7.0%	0.5%	0.3%	-18.9%	11.3%	HPGD inh cf=1µM*
CCOc1cccc(C2NCc3ccccc3-n3cccc32)c1O (stereo not drawn)	-7.2%	-1.8%	?	-9.5%	-1.0%[0.074 µM]	-31.5%
Nc1ccccc1C(=O)O	-19.8%	nt	20.0%	?	-41.3%	-4.0%
O=P1(NC2CCCC2)COc2ccccc2OC1	0.0708µM*	10.6%	-6.9%	-9.3%	1.5%[10 µM]	-7.5%	HPGD inh cf=0.159µM*
CC(C)c1cc2c(c(O)c1O)[C@@]1(C(=O)O)CCCC(C)(C)[C@@H]1CC2	15.8µM*	0.8%[39.9 µM]	nt	14.1µM*	nt	nt
CC/C(=N\Nc1cccc2ccccc12)c1c(O)[nH]c(=O)[nH]c1=O	?	-1.3%	-11.7%	14.1µM*	-7.6%[10 µM]	-13.3%
O=C1C=CC(=O)c2c1ccc1c2ccc2ccccc21	11.2µM*	-0.8%[17.1 µM]	?	0.316µM*	-0.5%[40.3 µM]	nt	ALDH1A1 inh-2=0.316µM*
O=C(CN1CCCCC1)c1ccccc1F	nt	-4.1%	?	3.1%	-23.3%	13.4%
Cc1noc(C(=O)Nc2sc3c(c2C#N)CCC3)c1Cl	25.1µM*	17.8%	?	12.6µM*	-142.8%	?
CC1=NN(c2ccccc2)C(=O)C1/C=C1\C(=O)NC(=O)N(c2cc(C)cc(C)c2)C1=O (stereo not drawn)	-27.6%	-5.2%	-8.3%	?	-5.2%[10 µM]	7.0%
Cc1ccc(C(=O)NC2CC3CCC(C2)N3)cc1 (stereo not drawn)	nt	11.4%	nt	11.1%	18.8%	1.1%
Cc1cccc(C(=O)Nc2ccc(Cl)cc2C(=O)c2ccccc2)c1	-15.2%	-0.1%	-0.4%	-7.4%	-4.7%	1.6%
N#C/C(=C\c1ccc(O)cc1)C(=O)O	?	-4.6%	-2.5%	?	nt	nt
Cc1ccccc1-n1c(O)c(/C=C2/C(c3ccccc3)=Nc3ccccc32)c(=O)[nH]c1=O	28.2µM*	-1.9%	?	?	-37.5%[1.9 µM]	-4.7%
N#CC(C#N)=Cc1ccc(N2CCCC2)cc1	nt	12.2%	nt	10µM*	-36.1%	-13.6%
Cc1cc(/C=C2/C(=O)NC(=O)N(C)C2=O)c(C)n1-c1ccccc1	nt	-5.6%	?	2.0%	-34.0%	-19.2%[9.22 µM]
